Screening results as filed in PubChem BioAssay.
In the library only some 9.2% were active in any assay of this set; here they are far more common.
FLuc modulator: inhibits or activates purified firefly luciferase, miR-21 counter-screen; purified FLuc, Km substrates, luminescence inhibition; Potency, µM (titrated, usually from 57.5 µM), for inactives: top-dose activity change, negative = inhibition, actives largely listed as inhibitors; hit rate 6.9% among 360,000;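 also: plate controls were vehicle for no effect and reference inhibitor for full effect; nearly all actives have a fitted effect of over 55% in size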
Target sequence (P08659 whole entry, looked up): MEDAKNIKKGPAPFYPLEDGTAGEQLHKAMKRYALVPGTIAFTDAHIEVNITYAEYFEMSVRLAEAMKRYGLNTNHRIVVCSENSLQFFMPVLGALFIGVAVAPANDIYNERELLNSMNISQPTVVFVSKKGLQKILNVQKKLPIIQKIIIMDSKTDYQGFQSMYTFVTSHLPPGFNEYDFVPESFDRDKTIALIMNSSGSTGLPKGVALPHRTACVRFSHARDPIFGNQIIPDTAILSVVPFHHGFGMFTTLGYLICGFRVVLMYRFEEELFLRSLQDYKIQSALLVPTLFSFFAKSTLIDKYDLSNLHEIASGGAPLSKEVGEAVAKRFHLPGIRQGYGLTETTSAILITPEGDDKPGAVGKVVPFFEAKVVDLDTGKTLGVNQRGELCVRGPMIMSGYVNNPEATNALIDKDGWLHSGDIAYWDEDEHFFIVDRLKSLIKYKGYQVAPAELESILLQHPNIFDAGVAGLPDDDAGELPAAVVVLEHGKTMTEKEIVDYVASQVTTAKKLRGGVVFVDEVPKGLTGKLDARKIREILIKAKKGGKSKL
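Biochemical qHTS of compounds, final roughly 60 µM downward over six points, against 10 nM purified firefly luciferase using Km concentrations of substrates (10 uM D-luciferin, 10 uM ATP) in Tris acetate pH 7.5 buffer; luminescence output.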
SMN2 splice enh: enhancers of SMN2 splice variant expression; AID 1458; hit rate 2.8% among 210,000; HEK293 SMN2-luciferase splicing reporter, luminescence, 30-36 h; Potency, µM (highest dose often 46.1 µM), inactives show top-dose activity change, positive = activation, hits mostly activators; also: % of control where 0% means no effect; nearly all actives have a fitted effect of over 55% in size
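qHTS luciferase splicing reporter: luminescence rises when SMN2 exon 7 is included in transfected HEK293 cells. Compound exposure lasted 30-36 h at 37C, with 4.5 mM final sodium butyrate as control, followed by a ONE-Glo read.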
ELG1 repair inh: inhibitors of ELG1-dependent DNA repair in HEK293T cells; HEK293T ELG1-luciferase reporter, luminescence, 16 h; DNA damage induced by 5-fluorouridine; Potency, µM (top dose mostly 46.1 µM), for the others: top-dose activity change, negative = inhibition, most hits filed as inhibitors; hit rate 2.3% among 330,000; AID 504467; also: % is scaled to controls: 0 for no effect and ±100 for the full control effect; nearly all actives have a fitted effect of over 55% in size
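5-Fluorouridine DNA damage + compound/DMSO, 2,000 cells/well, 16 h, 37 °C/5% CO2. ONE-Glo, 30 min RT, luminescence. Readout = decrease in reporter signal.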
Rab9 promoter act: activators of Rab9 promoter. AID 485297. hit rate 2.8% among 320,000. Potency, µM (top dose mostly 9.22 µM), without a hit: at the highest dose activation, negative = inhibition, usual class: activators. Huh7 Rab9 promoter-luciferase reporter, luminescence, 24 h; also: % of control where 0% means no effect; nearly all actives have a fitted effect of over 60% in size
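Huh7 cells stably carrying Rab9 promoter–luciferase reporter, plated 1500 cells/well, compound added after 2 h and incubated 24 h at 37 °C; luciferase luminescence then read after 10 min with detection reagent.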
ELG1 genotox: induces genotoxicity in HEK293T cells with luciferase-tagged ELG1 | AID 504466 | HEK293T ELG1-luciferase reporter, luminescence, 16 h | Potency, µM (doses to about 46 µM), for inactives: at the highest dose activity change, positive = activation, usual class: activators | hit rate 1.3% among 330,000; also: % of control where 0% means no effect; nearly all actives have a fitted effect of over 60% in size
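HEK293T cells expressing luciferase-tagged ELG1 were exposed to compound or DMSO vehicle for 16 hr at 37 °C and 5% CO2. Luciferase activity was then measured with ONE-Glo after 30 min at room temperature.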
NPC1 prom act: activates the NPC1 promoter; Huh7 NPC1 promoter luciferase reporter, 24 h; AID 485313; Potency, µM (doses to about 9.22 µM), for the others: at the top dose activation, usual class: activators; hit rate 2.4% among 320,000; also: % of control where 0% means no effect; nearly all actives have a fitted effect of over 60% in size
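Luciferase expression driven by the NPC1 promoter was measured in stably transfected Huh7 cells after a 24 h compound incubation, using a luciferase reagent and a luminescence read.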
Starred values were filed as active, the others as inactive; ? = inconclusive; . = no result given; [ ] = dose if it differs, or a comment. Calls follow the shape of the dose curve; as a rule, active = well fitted curve in the direction sought with a large enough effect; inconclusive = small, poorly fitted or top-dose-only effect, or another doubt; inactive = no such curve, though single readings can be large; an effect the other way counts as inactive or inconclusive. Potency is read from the fitted curve at half-maximal effect.

SMILES	FLuc modulator	SMN2 splice enh	ELG1 repair inh	Rab9 promoter act	ELG1 genotox	NPC1 prom act
O=C(CN1CCN(C(=O)C2CCCO2)CC1)Nc1cc(C(F)(F)F)ccc1Cl (stereo not given)	0%	.	-10%	-6%	-9%	0%
Nn1c(COc2cccc(Cl)c2)nc2ccccc2c1=O	?	?	?	25%	9%	16%
CCCCOc1ccc(/C=C/C(=O)OCC(=O)N2CC(=O)Nc3ccccc32)cc1OCC	0%	-61%	?	-12%	0%	-6%
Cc1cc(Cl)n2ncc(-c3ccccc3)c2n1	12µM*	.	?	?	?	25%
COc1ccc(CNC(=O)c2cc3cc(C)ccc3n2C)cc1	-1%	.	.	.	.	.
CCC(C)(C)NC(=O)C(c1ccc(F)cc1)N(Cc1cccs1)C(=O)c1cnccn1 (stereo not given)	-1%	.	9%	-6%	-1%	-7%
CC(=O)c1cc(NC(=O)c2ccc(C)cc2)c(=O)oc1C	17µM*	.	?	-2%	?	-2%
O=C(O/N=C/C1=C(Cl)c2ccccc2CC1)c1ccc(F)cc1	6.7µM*	3%	-2%	-5%	-4%	-3%
COCC(=O)N(C)c1nnc(-c2ccccn2)s1	?	20µM*	?	9%	21µM*	10%
N#Cc1c(-n2ncnc2-c2ccc(Br)cc2)sc2c1CCCCC2	1.2µM*	6%	.	.	.	.
O=C(NNc1ccccc1)C(=O)NNS(=O)(=O)c1ccc(CCCl)cc1	0%	.	6.5µM*	0%	9%	2%
CCc1ccc(N2Cc3ccccc3C2)cc1	6µM*	.	?	3.5µM*	?	2.8µM*
Cc1cccc(N(CC(=O)NCc2ccco2)C(=O)CCC(=O)Nc2nccs2)c1	0%	.	2%	-2%	0%	1%
Cc1cc(-c2ccccc2)nc2cc(C(=O)OC(C)C)nn12	2%	.	-15%	-1%	0%	3%
COC(=O)c1ccc(Cl)c(NC(=O)C2CCN(S(=O)(=O)Cc3ccccc3)CC2)c1	-16%	.	.	.	.	.
COc1cc([N+](=O)[O-])cc(/C=N/NC(=O)c2cc(-c3ccccc3)nc3ccccc23)c1O	?	.	?	-10%	?	0%
c1ccc(-c2ccccc2-c2nc(-c3cccnc3)no2)cc1	1%[2.3 µM]	-6%	-8%	-2%	-2%	-5%
O=C1CS(=O)(=O)C2(C(=O)N(Cc3ccccc3)c3ccccc32)N1c1ccccc1 (stereo not given)	6%	.	.	.	.	.
CCCCc1nc2cc(C(=O)N3CCCC3)ccc2o1	?	.	?	2.8µM*	?	?
C/C(=N\NC(=O)c1ccccc1)c1ccccc1Br	15µM*	?	?	?	?	?
Cc1cccc(CCNC(=O)c2ccc3c(c2)nc2n3CCOC2)c1	15µM*	.	.	.	.	.
CCc1ccc(C2CC(=O)c3c([nH]c(C(=O)OC4CCCC4)c3C)C2)cc1 (stereo not given)	-5%	0%	.	.	.	.
CNC(=O)C1(C)C=CCN1C(=O)c1ccccc1 (stereo not given)	1%	0%	25%	0%	1%	1%
Cc1ccc2scc(N3CCN(c4ccccc4)CC3)c(=O)c2c1	17µM*	.	.	.	.	.
CC(C)CCNC(=O)COC(=O)/C=C/c1ccc2ccccc2n1	-10%	-24%	0%	3%[1.84 µM]	-2%	1%
SMILES	FLuc modulator	SMN2 splice enh	ELG1 repair inh	Rab9 promoter act	ELG1 genotox	NPC1 prom act
N#CC(=C1CCCC1)c1nc(-c2ccccc2)cs1	1.3µM*	16µM*	?	?	?	3.2µM*
COc1ccccc1CNC(=O)c1ccc(Cn2c(SCc3ccccc3)nc3cccnc32)cc1	4.8µM*	.	.	.	.	.
COC(=O)c1ccccc1C(=O)N1CCCC(CCC(=O)NCc2ccc(F)c(F)c2)C1 (stereo not given)	13µM*	.	?	?	?	24%
CC1(C)Cc2c(sc3ncnc(NN)c23)CO1	1%	.	?	0%	-16%	-5%
CCN(Cc1ccccc1)C(=O)c1ccc(Cl)cc1[N+](=O)[O-]	-5%	-7%	-4%	-3%	-6%	-3%
CC(=O)Nc1ccc(/C=N/N2C(C)CCCC2C)cc1 (stereo not given)	1%	-29%	16%	16%	7%	11%
CS(=O)(=O)Cc1cccc(C(=O)NN(c2ccccc2)c2ccccc2)c1	4%	.	-7%	-6%	1%	-2%
Cc1cccc(/C=C2\CCC(C3CCCC3)C2=O)c1 (stereo not given)	4.8µM*	-6%	?	21%	?	24%
CCOC(=O)Cc1c(C)nc2c(C#N)c[nH]n2c1=O	-3%	18%	2%	-2%	-1%	-4%
O=C(NCC1CCCO1)c1ccc(S(=O)(=O)N2CCC(c3nc4ccc(Cl)cc4[nH]3)CC2)cc1 (stereo not given)	0%	-43%	13µM*	2%	-8%	-1%
CCN1C(=O)c2ccc(C(=O)Nc3ccc4c(c3)OCO4)cc2C1=O	2.7µM*	.	?	16%	?	30%
COc1cc(/C=C2/C(=N)N3C(c4ccccc4)=CSC3=NC2=O)ccc1OCC(=O)O	27µM*	.	16%	1%	-4%	9%
COCCC(=O)N1CCc2ccc(NC(=O)c3ccc(C(F)(F)F)cc3)cc2C1	13µM*	.	13µM*	-15%	-6%	-7%
O=c1c2[nH]c3cccc(Cl)c3c2ncn1Cc1ccco1	2%	.	?	-2%	?	0%
O=C(Nc1ccc(F)cc1)N1CCN(C(=O)c2nsc3ccccc23)CC1	-8%	.	.	.	.	.
Cc1ccc(NC(=O)CCN2C(=O)C3CCCCC3C2=O)cc1[N+](=O)[O-] (stereo not given)	4%	.	28%	-27%	4%	-1%
COc1ccc(/C(N)=N/OC(=O)c2ccc(Br)o2)cc1	6µM*	.	?	?	?	?
COc1ccc(-c2nc3ccccc3s2)cc1NC(=O)COc1cccc(C)c1	?	2.8µM*	.	.	.	.
CCNC(=O)N(CC)C[C@H]1N[C@@](Cc2ccccc2)(C(=O)OC)[C@H]2C(=O)N(C)C(=O)[C@@H]12	.	.	8%	.	1%	.
O=C(O)c1ccc(/C=N/NC(=O)c2cc(-c3ccc4c5c(cccc35)CC4)n[nH]2)cc1	21µM*	4%	-6%	-7%	-2%	-4%
Cc1ccc(C(=O)NCC(=O)NCC(c2cccs2)N(C)C)cc1C (stereo not given)	.	.	0%	.	5%	.
